EBV LMP1 NFkB – reduces LMP1-driven NF-kappaB luciferase signal; LMP1-induced NF-kappaB luciferase reporter cells, luminescence; inhibition, % at 12.5 µM; 0.69% of 350,000 active; in the data active means inhibition above about 41%; inconclusive means no clear call, values can overlap the other calls
Peg3 prom inh – Peg3 promoter activity inhibition. HeLa PEG-Prom luciferase reporter, luminescence, overnight. inhibition, % at 20 µM. 1.7% of 360,000 active;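 active means inhibition of at least 50% at 20 µM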
Shn3 inh set2 – Schnurri-3 reporter inhibition in Clone20 osteoblasts | Clone20 osteoblast Shn3 3'UTR firefly luciferase, 24 h | inhibition, % at 12.5 µM | 0.52% of 360,000 active;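 active means mean inhibition of at least 75% with every replicate also reaching 75%; inconclusive means mean inhibition at least 75% but some replicate below; inactive means mean inhibition below 75%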
CF NFkB block – cystic fibrosis NF-kB activation inhibition; KKLEB NF-kB-GFP reporter, PAF-induced, GFP fluorescence overnight; inhibition, % at 5 µM; 0.86% of 360,000 active;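 active means at least 50% inhibition at 5 µM, scaled per plate between neutral and stimulator controls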;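 further: PAF is a Pseudomonas aeruginosa culture filtrate used as stimulus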
HIF-2a inh – HIF-2a inhibition | inhibition, % at 18.8 µM | 0.72% of 360,000 active | 786-0 RCC cells HIF-2a reporter, luciferase luminescence, overnight;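 active means inhibition of the luminescence signal of 40% or more relative to plate controls, in a single-dose primary screen at 18.75 µM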
KKLEB tox – CF airway cell cytotoxicity counter-screen | activity change (cytotoxicity), % at 5 µM | AID 602141 | KKLEB CF airway cells viability, ATPlite luminescence, overnight; active compounds read low; cells stimulated with P. aeruginosa culture filtrate | 0.36% of 360,000 active;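 active means corrected activity change at or below -50% at 5 µM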
Hits are given with their value; - = inactive; ? = inconclusive; . = no result shown. An excerpt weighted towards active compounds, which were near 2.9% of everything screened.

SMILES	EBV LMP1 NFkB	Peg3 prom inh	Shn3 inh set2	CF NFkB block	HIF-2a inh	KKLEB tox
Cn1ccnc1Sc1cc(NCCCO)c([N+](=O)[O-])c2nonc12	-	85	-	-	-	-
Cc1ccc(S(=O)(=O)O/N=C2\CCCc3ccccc32)cc1	-	-	-	-	-	-
COc1ccc2cc1Oc1ccc(cc1)C[C@H]1c3c(cc(OC)c4c3Oc3c(ccc5c3[C@H](C2)N(C)CC5)O4)CCN1C	-	100	-	87	-	-88
O=C(NCc1ccc(Cl)cc1)c1ccc(CNc2c(N3CCCC3)c(=O)c2=O)cc1	-	-	-	-	51	-
Cc1ccc(C)c(N2CCN(C(=O)c3ccc(CS(=O)(=O)c4ccccc4C)o3)CC2)c1	-	-	-	-	-	-
Cc1ccccc1-n1ccnc1SCC(=O)Nc1cccc(S(=O)(=O)NC2=NCCC2)c1	-	-	-	-	-	-
COc1cccc(C(NC(C)=O)c2nc(-c3ccc4c(c3)OCO4)cs2)c1 (centres undefined)	.	-	-	-	-	-
Cc1ccc(OCC(=O)Oc2cccc(C)c2C)cc1	-	-	-	-	-	-
CC(Nc1nc(N2CCNCC2)nc2ccccc12)c1ccccc1 (centres undefined)	-	102	-	-	-	-
CCc1ccc(/C=C/C(=O)c2ccc(S(=O)(=O)N(C)C)cc2)cc1	-	54	-	-	-	-
O=C1CCc2cc(S(=O)(=O)NC3CCCCC3)ccc2N1	-	103.3	-	-	-	-
CC(C)[C@H](NC(=O)[C@H]1N2C(=O)c3ccccc3C2SC1(C)C)C(=O)NCc1ccco1 (some centres undefined)	-	-	-	-	-	-
CC(=O)Nc1ccc(NC2=CC(=O)c3ccccc3C2=O)cc1	-	-	-	-	-	-
Cc1cc(C)c2nc(N(CCCN(C)C)C(=O)c3ccc4c(c3)OCCO4)sc2c1	-	98	-	-	-	-
O=C(O)c1ccc(NC2=C/C(=N/S(=O)(=O)c3ccccc3)c3ccccc3C2=O)cc1	-	-	?	89	44	-
Cc1ccc(-n2ncc3c2CC(C)(C)CC3NC(=O)c2ccncc2)cc1 (centres undefined)	-	-	-	-	-	-
COc1ccc(CNC(=O)C(c2ccc(C)cc2)N(Cc2cccs2)C(=O)c2ccc3c(c2)OCCO3)cc1 (centres undefined)	-	63	89	100	-	-94
CCCCN(C)CCNC(=S)Nc1ccc2nc(N3CCN(CC)CC3)cc(C)c2c1	-	63.4	-	-	-	-
Cc1nn(C)c(C)c1/C=N/N=C1\CCC2C3CCc4cc(O)ccc4C3CCC12C (centres undefined)	-	-	-	-	-	-
CN(C)CCN(C(=O)/C=C/c1cccs1)c1nc2c(F)cc(F)cc2s1	-	106	-	-	-	-
COc1ccc(NC2=NC(=S)N(c3ccccc3C)C23CCCCC3)cc1	-	-	-	-	-	-
COc1cc(C(=O)Nc2cccc(C)n2)ccc1OCC(=O)N1CCOCC1	-	-	-	-	-	-
Cc1cc(C)cc(NC(=O)NCC2CCN(Cc3cc(C)ccc3C)CC2)c1	-	84	-	-	-	-
Cc1cc(C)c(S(=O)(=O)/N=C2\C=C(Nc3ccc(C(=O)O)cc3)C(=O)c3ccccc32)c(C)c1	-	103	-	91	-	-63
O=C(O)C1C2C=CC(C2)C1C(=O)NCCC1=CCCCC1 (centres undefined)	-	-	-	-	-	-
SMILES	EBV LMP1 NFkB	Peg3 prom inh	Shn3 inh set2	CF NFkB block	HIF-2a inh	KKLEB tox
Cc1cccc(Oc2ncc(-c3ccc(Cl)cc3)cn2)c1	-	-	-	-	-	-
Cn1nc(C(=O)Nc2ccc(Cl)c(S(=O)(=O)N3CCOCC3)c2)c2ccccc2c1=O	-	53	-	-	-	-
O=C(c1noc2c1CCCC2)N1CCCCC1	68	-	-	-	-	-
O=C(NCC(O)c1ccc([N+](=O)[O-])cc1)C(c1ccccc1)c1ccccc1 (centres undefined)	-	-	-	-	-	-
CCn1c(SCc2ccccc2F)nnc1-c1ccncc1	-	-	-	-	-	-
CCOc1ccc(-n2c(-c3ccccc3)c[n+]3c2CCC3)cc1	-	-	84	-	-	-
CC(=O)c1ccc(Nc2nc(-c3sc(C)nc3C)cs2)cc1	-	55	-	-	-	-
CSc1ncnc2c1ncn2CCCN1CCN(c2ncccn2)CC1	-	-	-	-	-	-
Cc1ccc(-c2nc(-c3ccccc3)no2)c(Cl)c1	-	-	-	-	61	-80
O=c1cc(CSc2ccc(Cl)cc2)nc(-c2ccccn2)[nH]1	-	91	-	-	-	-
Cc1ccc(N2CN=C3SCC(=O)N3C2)cc1C	-	-	-	-	-	-
Cc1cc(NC2=CC(=O)C(=O)c3ccccc32)no1	-	-	-	86	-	-
Cc1ccc(Cl)cc1NS(=O)(=O)c1ccccc1	-	-	-	-	-	-
COC(=O)c1ccc2nc(-c3ccc4c(c3)OCO4)cn2c1	48.2	-	-	-	-	-
Cc1ccc(N2C(=O)c3ccccc3C2Nc2cccnc2)nc1 (centres undefined)	81	-	-	-	-	-
Cc1cc(C)c2c(c1)/C(=N/Nc1ccc(S(N)(=O)=O)cc1[N+](=O)[O-])CCC2	-	61.2	-	-	-	-
CN1CCN(C(=O)C2=C[C@H](C(C)(C)C)C[C@H](OCCCCO)O2)CC1	-	-	-	-	-	-
COC(=O)c1ccccc1NC(=O)CC(=O)Nc1ccccc1C(=O)OC	50.4	-	-	-	-	-
O=C(N/N=C\c1cc(Br)ccc1O)c1ccc(S(=O)(=O)N2CCCCC2)cc1	-	-	91	-	-	-
C#Cc1ccc([C@@H]2C=C(C(=O)N3CCN(Cc4ccccc4)CC3)O[C@H](OCCCCO)C2)cc1	-	-	92.6	-	-	-
CC(=O)Nc1ccc(Nc2nc(-c3sc(C)nc3C)cs2)cc1	-	-	-	-	-	-
Cc1nc(NC(=O)c2cccc(-c3cc4ccccc4oc3=O)c2)ccc1Br	-	79	-	-	-	-
CCOC(=O)c1cccc(C2=CC(=O)C[C@H](c3ccc(OC)cc3)C2)c1	-	-	-	-	-	-
Cc1ccc(NC(=O)CN(C)CC(=O)Nc2cccc(F)c2)cc1S(=O)(=O)N1CCCCCC1	-	59.1	-	-	-	-
Oc1ccccc1N1CCN(c2ncnc3scc(-c4ccccc4)c23)CC1	-	59	-	-	-	-

Assay outcomes deposited in PubChem BioAssay by several laboratories.
